# According to the supplement of paper PMC6555819:
# Experiments:
# Test in all cases: PBM binding z-score (relative to random genomic background probes); higher = stronger binding; sequences stand for … in GC…GCGATTGACAGCGTAGAATGAAGG
# [1] = tested on: FXR:RXRa (NR concentration 270 nM, RXRa partner concentration 90 nM)
# Method in brief: (§1)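 The probes on custom Agilent 4×180K protein-binding microarrays were double-stranded, with 34-nt variable regions bearing direct-repeat seeds, single-nucleotide variants, half-site ablations and random human genomic background sequences. Incubation lasted 1 h with ligand-free nuclear receptor dimers in PBS pH 7.4, 2% milk, 0.02% Triton X-100, 1 mM DTT, 0.2 mg/mL BSA and 0.4 mg/ml salmon testes DNA. Antibodies against each partner (one per run) detected bound dimers, and fluorescence scans were regression-normalized. Binding z-scores take the random background probes as reference.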
# [2] = tested on: LXRa:RXRa (NR concentration 270 nM, RXRa partner concentration 90 nM)
# Method in brief: as §1
# [3] = tested on: LXRa homodimer (NR concentration 270 nM)
# Method in brief: as §1
# [4] = tested on: LXRb:RXRa (NR concentration 270 nM, RXRa partner concentration 90 nM)
# Method in brief: as §1
# [5] = tested on: LXRb homodimer (NR concentration 270 nM)
# Method in brief: as §1
# [6] = tested on: PPARa:RXRa (NR concentration 270 nM, RXRa partner concentration 90 nM)
# Method in brief: as §1
# [7] = tested on: PPARg:RXRa (NR concentration 180 nM, RXRa partner concentration 90 nM)
# Method in brief: as §1
# [8] = tested on: PPARg:RXRa 270nM:90nM, anti-RXR (NR concentration 270 nM, RXRa partner concentration 90 nM)
# Method in brief: as §1
# [9] = tested on: PPARg:RXRa 30nM:10nM, anti-RXR (NR concentration 30 nM, RXRa partner concentration 10 nM)
# Method in brief: as §1
# [10] = tested on: PPARg:RXRa 90nM:30nM, anti-RXR (NR concentration 90 nM, RXRa partner concentration 30 nM)
# Method in brief: as §1
# [11] = tested on: PPARg:RXRa DBDmut IVT, anti-RXR (DBD mutation: RXRa K156A/R161A, NR concentration 270 nM, RXRa partner concentration 90 nM)
# Method in brief: as §1
# [12] = tested on: PPARg:RXRa IVT, anti-PPARg (NR concentration 270 nM, RXRa partner concentration 90 nM)
# Method in brief: as §1
# [13] = tested on: PPARg DBDmut:RXRa IVT, anti-PPARg (DBD mutation: PPARg1 K132A/R137A, NR concentration 270 nM, RXRa partner concentration 90 nM)
# Method in brief: as §1
# [14] = tested on: PPARg DBDmut IVT, anti-PPARg (DBD mutation: PPARg1 K132A/R137A, NR concentration 270 nM)
# Method in brief: as §1
# [15] = tested on: PPARg homodimer (NR concentration 180 nM)
# Method in brief: as §1
# [16] = tested on: PXR:RXRa (NR concentration 270 nM, RXRa partner concentration 90 nM)
# Method in brief: as §1
# [17] = tested on: PXR homodimer (NR concentration 270 nM)
# Method in brief: as §1
# [18] = tested on: RARa:RXR (NR concentration 270 nM, RXRa partner concentration 90 nM)
# Method in brief: as §1
# [19] = tested on: RARa homodimer (NR concentration 270 nM)
# Method in brief: as §1
# [20] = tested on: RARb:RXRa (NR concentration 270 nM, RXRa partner concentration 90 nM)
# Method in brief: as §1
Sequence,PBM binding z-score [1],PBM binding z-score [2],PBM binding z-score [3],PBM binding z-score [4],PBM binding z-score [5],PBM binding z-score [6],PBM binding z-score [7],PBM binding z-score [8],PBM binding z-score [9],PBM binding z-score [10],PBM binding z-score [11],PBM binding z-score [12],PBM binding z-score [13],PBM binding z-score [14],PBM binding z-score [15],PBM binding z-score [16],PBM binding z-score [17],PBM binding z-score [18],PBM binding z-score [19],PBM binding z-score [20]
ACTAGCAGGCCAAGGGTCACTCATGATTAGTCCG,2.27,2.25,0.295,2.52,-0.498,4.38,7.52,7.48,6.27,7.65,1.25,3.63,0.294,-0.197,2.62,3,-0.0152,4.04,0.642,3.41
TCTAGCAGGCAAGAGGGTCACTCAAGAGGTACGG,0.555,0.86,-0.678,1.18,-1.24,2.25,1.01,1.76,1.7,1.82,0.584,0.0219,-0.412,-0.872,0.722,1.62,-0.663,2.3,-0.406,1.92
AGAATGAGGCTAAGATCAGGGAAACAGAATACAT,-0.36,-0.634,-0.0824,-0.157,-0.737,-0.0265,0.645,0.202,0.113,0.138,0.345,0.552,0.582,0.0133,0.00249,-0.259,0.0356,-0.0952,0.229,0.158
CTCGAAGGGTCGGTTGAGGTGAGTATACGGATAA,2.14,0.689,-0.0739,0.752,-0.256,1.37,0.221,0.4,0.00814,0.0401,-0.575,0.478,-0.346,0.307,0.548,1.86,0.399,1.32,-0.148,1.88
TAGCCAAGGTCATGCGGGCCAGTATAGTGTCGGC,7.03,4.97,1.17,3.87,0.499,5.58,4.64,4.84,1.61,3.73,1.6,3.47,1.13,0.504,1.92,4.35,1.1,4.48,0.0818,5.09
CTCGAAAGGTCGGTTGAGTTGAGTATACGGATAA,2.22,1.48,0.18,1.5,-0.0298,2.27,0.295,0.792,0.314,0.857,0.55,0.513,0.723,0.673,1.04,3.89,0.374,1.81,0.0679,2.71
